CYP2C9 inhib: human CYP2C9 inhibition; P11712; CYP2C9 Supersomes, luciferin-H conversion, luminescence; inhibition, % at 5 µM; hit rate 20% among 96,000; AID 777;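 active means blocking of liver enzyme CYP2C9 beyond about 50% at 5 µM, limit read from the data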
Target sequence (P11712 whole entry, looked up): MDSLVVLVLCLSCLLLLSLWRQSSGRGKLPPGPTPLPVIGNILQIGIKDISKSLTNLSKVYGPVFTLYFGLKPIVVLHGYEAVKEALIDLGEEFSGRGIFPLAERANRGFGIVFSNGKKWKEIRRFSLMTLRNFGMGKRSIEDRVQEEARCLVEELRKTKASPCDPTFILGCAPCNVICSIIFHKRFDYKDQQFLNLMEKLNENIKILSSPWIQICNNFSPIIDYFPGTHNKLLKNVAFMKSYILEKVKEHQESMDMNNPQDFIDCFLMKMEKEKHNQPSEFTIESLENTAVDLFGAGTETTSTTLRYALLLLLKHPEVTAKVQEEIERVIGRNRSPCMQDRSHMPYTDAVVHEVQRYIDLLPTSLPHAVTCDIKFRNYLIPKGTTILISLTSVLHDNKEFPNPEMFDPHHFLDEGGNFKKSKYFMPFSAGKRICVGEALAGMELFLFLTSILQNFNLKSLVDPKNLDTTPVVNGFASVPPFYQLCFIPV
CYP2C9 activ: activators of human CYP2C9 | P11712 | recombinant CYP2C9, luciferin-H conversion, luminescence; active compounds read high; factor 1 = untreated enzyme, 0 = blocked | activation factor at 5 µM | hit rate 1.4% among 96,000 | AID 1024;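 active means activation factor of 2 or more for CYP2C9 at a 5 µM dose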;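 further: 0 = sulfaphenazole-blocked wells and 1 = vehicle-only wells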
CYP2C19 inh: blocks human cytochrome P450 2C19; AID 778; P33261; inhibition, % at 5 µM; hit rate 21% among 96,000; CYP2C19 Supersomes, luciferin-H EGE luminescence, 30 min;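 active means CYP2C19 inhibition above a set limit at 5 µM in the primary screen, cut at about 50% in these data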;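 further: plate controls were negative control wells for no effect and 2.5 mM tranylcypromine positive control for full effect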
Pyk2 oligo antag: Pyk2 (human) oligomerization antagonism | hit rate 0.83% among 99,000 | AID 1347419 | Q293 cells, Pyk2 FERM NanoBiT luminescence; active compounds read low | Q14289 | z-score (the deposit names both 25 µM and 10 µM);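 active means Z-score of -3 or lower, scaled per plate to the spread of control and sample wells; inactive means z-score above -3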;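 further: negative z-score means lost luminescence so less FERM oligomerization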
Cav3 T inh: blocks human Cav3.2 T-type calcium channel; B-score at 10 µM; O95180; Cav3.2-expressing cells, Fluo-4 calcium fluorescence FDSS; active compounds read low; hit rate 4% among 100,000;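 active means single-dose well whose peak fluorescence ratio is a statistical outlier from its plate by either plate-standardised score or position-corrected B-score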
CYP2C19 activ: activators of human cytochrome P450 2C19 | recombinant CYP2C19, luciferin-H EGE luminescence; active compounds read high; 0 = fully inhibited enzyme, 1 = untreated enzyme | activation factor at 5 µM | P33261 | 96,000 tested, under 10 active;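 active means activation factor of at least 2 at 5 µM in the primary screen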;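 further: 0 = wells with 2.5 mM tranylcypromine and 1 = vehicle-only wells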
The depositor's hits bear a star; . = no result shown. Shown are actives, neighbours in structure and some others; about 27% of the full set was active somewhere.

SMILES	CYP2C9 inhib	CYP2C9 activ	CYP2C19 inh	Pyk2 oligo antag	Cav3 T inh	CYP2C19 activ
CCCS(=O)(=O)N1CCN(Cc2ccccc2OCC)CC1	4	1	75*	0.44	0.25	0.2
O=C(COc1ccc(Cl)cc1)Nc1ccc(N2CCN(C(=O)c3ccco3)CC2)cc1	32	0.7	51*	-1.2	1.1	0.5
Cc1ccc(C)c(CN2CCCN(C(=O)Cn3ncc4c3-c3ccccc3OC4)C2)c1	56*	0.4	79*	.	-6*	0.2
CCN(CC)S(=O)(=O)c1cccc(C(=O)OCC(=O)C23CC4CC(CC(C4)C2)C3)c1	74*	0.3	-2	-0.37	-2.1	1
Cc1cc(O)c(C(C)C)cc1N=C1CSC(=O)N1	38	0.6	3	-0.08	-0.88	1
CC(=O)Nc1ccc(C(=O)Nc2ccc(S(=O)(=O)N3CCCC3)cc2)cc1	-20	1.2	3	-1.2	-0.027	1
COc1cccc(C2C(C(=O)c3sc(C)nc3C)=C(O)C(=O)N2CCN(C)C)c1OC (stereo unspecified)	-5	1.1	2	.	.	1
O=C1CC(O)(c2ccccc2)C(c2ccccc2)=C1c1ccccc1 (stereo unspecified)	.	.	.	-1.2	-5*	.
COc1ccccc1OCC(=O)Nc1cccc(N(C)S(C)(=O)=O)c1	47	0.5	83*	0.42	0.78	0.2
Cc1noc(C)c1CSCC(=O)OCC(=O)NC1CCCCC1	12	0.9	20	1.8	0.55	0.8
C=CCN1/C(=C(\C#N)C2=NS(=O)(=O)c3ccccc32)N(C)c2ccccc21	36	0.6	55*	0.09	0.5	0.5
C=CCn1c(Cc2ccc(OC)cc2)nnc1SCC(=O)NCCc1ccccc1	30	0.7	26	-0.43	-0.42	0.7
OCC[C@H]1C[C@@H](O)[C@H](O)[C@]2(CCCO2)O1	.	.	.	.	0.2	.
CN(c1cccc(NC(=O)Nc2cccc(Cl)c2)c1)S(C)(=O)=O	72*	0.3	62*	-1.4	-2.8	0.4
CCOc1ccc(-c2nc(C#N)c(NCc3ccc4c(c3)OCO4)o2)cc1	28	0.7	-12	.	.	1.1
Cc1ccc(/C=N\NC(=O)Cn2c(C)nc3ccccc32)o1	10	0.9	4	1.4	1.2	1
COc1ccc(NC(=O)CN(C)S(=O)(=O)c2ccc3c(c2)CCC(=O)N3)c(OC)c1	-70	1.7	55*	.	0.53	0.5
COCCNC(=O)CSc1nc2ccccc2c(=O)n1CCCC(=O)NCc1ccccc1	70*	0.3	37	1.4	0.71	0.6
CCOC(=O)c1cc(-c2ccccc2)sc1NC(=O)CN1C(=O)NC(CC)(c2ccccc2)C1=O (stereo unspecified)	89*	0.1	30	-0.74	-2	0.7
COc1ccc(S(=O)(=O)N(C)CC(=O)Nc2cccc(C(C)=O)c2)cc1Cl	-18	1.2	93*	0.05	-1.1	0.1
COc1ccc(-n2c(COc3ccccc3)nnc2SCC(N)=O)cc1	23	0.8	63*	-0.13	0.52	0.4
CCC1(C)Cc2ccccc2C(Nc2c(C)n(C)n(-c3ccccc3)c2=O)=N1 (stereo unspecified)	7	0.9	-8	-0.37	-0.18	1.1
CCN(CC)C(=O)CSc1ncnc2sc(-c3ccccc3)cc12	93*	0.1	97*	-1.9	-3.7	0
C=CCN1C(=O)CSc2ccc(C(=O)N3CCC(C)CC3)cc21	-11	1.1	16	-0.18	-0.097	0.8
COc1ccc(NC(=O)CN2CCC3(O)CCCCC3C2c2cc(OC)ccc2OC)cc1 (stereo unspecified)	80*	0.2	71*	-0.21	0.014	0.3
SMILES	CYP2C9 inhib	CYP2C9 activ	CYP2C19 inh	Pyk2 oligo antag	Cav3 T inh	CYP2C19 activ
CC(=O)c1cc(F)c(N2CCN(C(=O)COc3ccc(F)cc3)CC2)cc1C	.	.	.	1.6	0.25	.
Cc1c(Br)cc(C(=O)N2CCCC2)c(C)c1C	-91	1.9	92*	0	-1	0.1
COc1cccc(-n2c(SCC(=O)N3c4ccccc4CC3C)nnc2-c2ccco2)c1 (stereo unspecified)	92*	0.1	80*	-0.06	-3.7*	0.2
COC(=O)CN(C(=S)Nc1ccccc1)C1CC(=O)N(c2ccc(OC)cc2)C1=O (stereo unspecified)	5	1	42	0.08	1	0.6
Cc1ccc(OCC(=O)N2CCN(c3nnc(-c4ccccc4)c4ccccc34)CC2)cc1	45	0.6	47	-1.6	-9.7*	0.5
O=[N+]([O-])c1cccc(N=NN(CCO)c2cccc([N+](=O)[O-])c2)c1	19	0.8	-6	0.12	-0.18	1.1
Cc1ccccc1Cn1ccc(NC(=O)c2cnn3cccnc23)n1	50*	0.5	45	-0.67	-0.54	0.5
O=C(Nc1ccccc1C(=O)O)c1ccccc1	38	0.6	5	-0.39	0.87	1
CCOC(=O)CSc1ccc(S(=O)(=O)N(C)C2CCCCC2)cc1[N+](=O)[O-]	88*	0.1	64*	3.2	-3.2	0.4
COc1ccc(OC)c(S(=O)(=O)N2CCCCC2C(=O)N2CCN(c3ccccn3)CC2)c1 (stereo unspecified)	.	.	.	0.69	.	.
CC(C)c1nnc(NC(=O)C2c3ccccc3Oc3ccccc32)s1	20	0.8	7	-1.3	-0.049	0.9
Cc1ccc(Nc2c(-c3ccc(C)o3)nc3cnccn23)cc1	32	0.7	57*	.	-1.4	0.4
CC(C)CNC(=O)CCCc1c[nH]c2ccccc12	-114	2.1*	63*	-0.56	0.18	0.4
O=C(NCc1ccc2c(c1)OCO2)C1CC(c2cccc(Br)c2)=NO1 (stereo unspecified)	-88	1.9	29	1	-9.1*	0.7
CCOC(=O)N1CCN(C(=O)CCn2c(=S)[nH]c3cc(OCC)c(OCC)cc3c2=O)CC1	24	0.8	7	.	.	0.9
CCCc1nn(CCc2ccccn2)c(N)c1CC	8	0.9	31	0.82	0.66	0.7
COC(=O)c1cccc(NS(=O)(=O)c2ccc(OC)cc2)c1C	.	.	.	1.7	-1.5	.
O=C(Cc1nc(-c2ccc(Br)s2)cs1)NCCN1CCOCC1	34	0.7	77*	-0.77	1.1	0.2
CCC(C)[C@H](NC(=O)Nc1ccc(C(C)=O)cc1)C(=O)OC (stereo partly specified)	-7	1.1	4	0.65	1.1	1
Cc1cc(=O)oc2c3c4c(cc12)OCCN4CCC3	.	.	.	0.08	-4.1	.
C/C(N)=C(/C#N)C(=O)COC(=O)c1ccc(O)cc1	.	.	.	-1	.	.
CC(C)C(=O)c1cn(CC(=O)NCc2ccc3c(c2)OCO3)c2ccccc12	.	.	.	-0.21	-0.15	.
O=C(Nc1cc(C(F)(F)F)ccc1N1CCCCC1)c1ccc(Br)o1	15	0.8	17	0.25	-0.59	0.8
COc1ccccc1-n1nnnc1SCC(=O)NC1CCCC1	-126	2.3*	11	-1.2	-0.26	0.9
O=S(=O)(NCc1cn2ccccc2n1)c1cc(F)ccc1F	.	.	.	2.4	-0.43	.
Cc1ccc(NC(=O)CS(=O)CC(=O)NCCCc2ccccc2)cc1Cl (stereo unspecified)	35	0.7	3	0.54	.	1
CCn1c2ccccc2c2cc(N)ccc21	19	0.8	93*	0.25	-0.13	0.1
O=C(O)CCCC(=O)Nc1ccc(Br)cc1	-3	1	-9	-0.15	-1	1.1
